According to the supplement of paper PMC13380429:

Tested on: Vero E6 infected with SARS-CoV-2
Test: inhibition of SARS-CoV-2 cytopathic effect; higher = more antiviral protection, active = above 15
Conditions: 48 h

Measured: inhibition of SARS-CoV-2 cytopathic effect

Cn1cc(-c2cnc3ccc4ccc(CS(=O)(=O)NCc5ccccn5)cc4c(=O)c3c2)cn1
inactive: 1 nM 1.02% | 8.33 nM 0.57% | 100 nM 1.94% | 833.33 nM 3.38% | 10000 nM 1.59%

CCCCCCCCCCCCCCCCCCCCCCO [docosanol]
inactive: 1 nM -8.94% | 8.33 nM -7.8% | 100 nM -10.4% | 833.33 nM -7.91% | 10000 nM -4.03%

N#Cc1c(O)c2c(-c3ccc(-c4ccccc4O)cc3)csc2[nH]c1=O
inactive: 1 nM -1.57% | 8.33 nM -3.91% | 100 nM -1.86% | 833.33 nM 0.75% | 10000 nM 3.92%

O=C(O)CN1C(=O)c2cccc3cccc(c23)C1=O [alrestatin]
inactive: 1 nM 5.18% | 8.33 nM 3.1% | 100 nM 3.59% | 833.33 nM 4.81% | 10000 nM 1.83%

COc1ccc(-c2cc3nccn3c(Nc3ncccc3C(N)=O)n2)cc1OC
inactive: 1 nM -3.34% | 8.33 nM -0.9% | 100 nM -4.75% | 833.33 nM -2.69% | 10000 nM -6.9%

COC(=O)[C@@H](N)CS [mecysteine]
inactive: 1 nM 2.04% | 8.33 nM -0.66% | 100 nM -0.44% | 833.33 nM 2.25% | 10000 nM 2.07%

CC(=O)S[C@@H]1CC2=CC(=O)CC[C@]2(C)[C@H]2CC[C@@]3(C)[C@@H](CC[C@@]34CCC(=O)O4)[C@H]12 [spironolactone]
inactive: 1 nM -0.66% | 8.33 nM -0.55% | 100 nM -0.37% | 833.33 nM 3.98% | 10000 nM 6.39%

CC(C)[C@H](CO)Nc1nc(Nc2ccc(C(=O)O)c(Cl)c2)c2ncn(C(C)C)c2n1 [purvalanol-B]
inactive: 1 nM 11.3% | 8.33 nM 5.29% | 100 nM 0.04% | 833.33 nM 4.65% | 10000 nM -1.55%

CC(C)c1c(NC(=O)Nc2ccc(Cl)cc2)c(=O)n(-c2ccccc2)n1C
inactive: 1 nM 0.15% | 8.33 nM 0.39% | 100 nM 0.07% | 833.33 nM -1.16% | 10000 nM -0.11%

O=C(O)/C=C/c1ccc(O)cc1 [naringeninic-acid]
inactive: 1 nM 1.32% | 8.33 nM -1.82% | 100 nM -12% | 833.33 nM -0.34% | 10000 nM -0.09%

C=C1C(=O)O[C@@H]2C[C@@]3(C)CCC[C@H](C)C3=C[C@H]12 [alantolactone]
inactive: 1 nM -2.07% | 8.33 nM -0.06% | 100 nM -2.01% | 833.33 nM 1.03% | 10000 nM 12.6%

COc1cc(C[C@@H](CO)[C@H](CO)Cc2ccc(O)c(OC)c2)ccc1O [secoisolariciresinol-(-)]
inactive: 1 nM 1.65% | 8.33 nM 5.68% | 100 nM 0.9% | 833.33 nM 0.53% | 10000 nM -4.27%

COc1ccccc1OCC(O)CNC(C)C (stereo not given) [moprolol]
inactive: 1 nM -0.33% | 8.33 nM -2.22% | 100 nM -0.82% | 833.33 nM -3.01% | 10000 nM -2.72%

CCN(c1cc(C#CCN2CCOCC2)cc(C(=O)NCc2c(C)cc(C)[nH]c2=O)c1C)[C@H]1CC[C@H](N(C)CCOC)CC1
inactive: 1 nM -1.56% | 8.33 nM -1.99% | 100 nM 3.36% | 833.33 nM -2.9% | 10000 nM -5.69%

O=C(c1ccc(F)cc1)N1CCC[C@H](c2nc(-c3ccc(F)cc3)no2)C1
inactive: 1 nM -1.67% | 8.33 nM -0.59% | 100 nM -0.85% | 833.33 nM 0.74% | 10000 nM 2.44%

COC(=O)N[C@H](C(=O)N1CC2(CC2)C[C@H]1c1nc(-c2ccc3c(c2)C(F)(F)c2cc(-c4ccc5[nH]c([C@@H]6[C@H]7CC[C@H](C7)N6C(=O)[C@@H](NC(=O)OC)C(C)C)nc5c4)ccc2-3)c[nH]1)C(C)C [ledipasvir]
inactive: 1 nM -1% | 8.33 nM 1.14% | 100 nM -1.6% | 833.33 nM -5.39% | 10000 nM -5.41%

CCC[C@@H]1CC(=O)N([C@@H](CC)C(N)=O)C1 [Brivaracetam]
inactive: 1 nM -0.93% | 8.33 nM -1.72% | 100 nM -2.91% | 833.33 nM -2.52% | 10000 nM 1.45%

Oc1ccc(Cl)c2cccnc12 [cloxyquin]
inactive: 1 nM 1.22% | 8.33 nM 0.37% | 100 nM 2.68% | 833.33 nM 3.29% | 10000 nM -0.16%
